Laboratory results: PubChem BioAssay AID651784 (National Center for Advancing Translational Sciences (NCATS), 2012)
Results filed as inconclusive are left out. Active and inactive are the calls of the source. Calls follow the shape of the dose curve; as a rule, active = well fitted inhibition curve with a large enough effect; inconclusive = small, poorly fitted or top-dose-only effect; inactive = no such curve, though single readings can be large or run the other way.

Experiment: Acumen qHTS Assay for Inhibitors of the mTORC1 Signaling Pathway in MEF (Tsc2-/-, p53-/-) Cells: Hit Validation;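 also: phospho-rpS6 Ser235/236 immunofluorescence normalized to propidium iodide cell count; nearly all actives have a fitted effect of over 65% in size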;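 as to activity change, negative = inhibition: cells exposed to compound for 24 hours; plate controls were DMSO for no effect and 7.5 nM rapamycin control for full effect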
Conditions: Acumen imaging; activity change, negative = inhibition: at 37.3 µM (top of the series)
Potency is read from the fitted curve at half-maximal effect.

Row | SMILES | Potency | activity change, negative = inhibition [%]
1 | CCOC(=O)c1c(NC(=O)c2ccc(S(=O)(=O)N(CCOC)CCOC)cc2)sc2c1CC(C)(C)NC2(C)C | 8.26 µM (active) | –
2 | COC(=O)c1cc2sc(C)cc2n1Cc1ccccc1 | – | -16.6
3 | COc1ccccc1N1CCN(C(=O)c2cnc(N3CCCCC3)c3ccccc23)CC1 | 0.927 µM (active) | –
4 | COc1ccccc1NC(=O)CSc1ccc(-c2ccccn2)nn1 | 11.7 µM (active) | –
5 | Cc1ccc(S(=O)(=O)c2nnn3c2nc(NCc2cccs2)c2sccc23)cc1 | – | -1.4
6 | COc1cc2c(cc1OC)n(CC(=O)c1ccc(F)cc1)c(=O)n1nc(CCn3nc(C)cc3C)nc21 | – | -5.74
7 | COc1ccc(C(=O)N2CCN(C(=O)COc3ccc(Br)cc3)CC2)cc1OC | – | -17.7
8 | CCCCS(=O)(=O)c1oc(-c2ccc(F)cc2)nc1S(=O)(=O)c1ccccc1 | – | -151
9 | CC(=O)C1=C(c2ccccc2)N(C(C)=O)n2c(nnc2C2CCCCC2)S1 | 7.36 µM (active) | –
10 | Cc1ccccc1NC(=O)c1sc2nc3c(cc2c1N)CCCC3 | – | -21.3
11 | c1ccc(N2CCN(c3ncnc4[nH]ncc34)CC2)cc1 | – | 6.17
12 | Cc1cccc(NS(=O)(=O)c2ccc3[nH]c4c(c3c2)CCCCCC4)c1 | 5.21 µM (active) | –
13 | COc1ccc(CNCCC(c2ccc3c(c2)OCO3)c2ccccc2OC)cc1 (configuration not stated) | – | -87.3
14 | Cc1ccc(NC(=O)CCNS(=O)(=O)c2cccc3nonc23)cc1Cl | – | 5.73
15 | Cc1cccc(-c2nc3c(cnn3-c3ccccc3)c(=O)n2-c2ccc(Br)cc2)c1 | – | -37.3
16 | COc1cccc(-c2nc(S(=O)(=O)c3ccc(Cl)cc3)c(NCc3ccccc3)o2)c1 | – | 29.5
17 | CCS(=O)(=O)c1ncc(Cl)c(C(=O)NCc2ccccc2)n1 | 6.56 µM (active) | –
18 | O=C(Nc1ccc(F)c(Cl)c1)c1cc(S(=O)(=O)N2CCCc3ccccc32)ccc1F | – | -51.1
19 | Cc1c(Cl)cccc1-c1ccc(C(=O)Nc2ccc3oc(-c4cccnc4)nc3c2)o1 | – | -39.9

Row | SMILES | Potency | activity change, negative = inhibition [%]
20 | CCCN(CCC)CCCNC(=O)C1CCN(c2nc3ccc(CC)cc3s2)CC1 | 11.7 µM (active) | –
21 | CCOc1ccccc1NC(=O)CSc1cc(=O)n(CC)c2ccccc12 | – | 1.04
22 | Cc1ccc(-c2nnc(C3CCN(S(=O)(=O)c4ccc(C)c(C)c4)CC3)o2)cc1 | – | -7.22
23 | COc1cccc(-c2nc(SCC(=O)NCC3CCCO3)c(-c3ccc(F)cc3)[nH]2)c1 (configuration not stated) | – | -3.33
24 | CCOC(=O)Cn1c(=O)c2c(nc(N3CCOCC3)n2Cc2ccccc2)n(C)c1=O | 2.93 µM (active) | –
25 | CCC(C(=O)N1CCN(c2cccc(C)c2C)CC1)n1nc(C)c2sc3ccccc3c2c1=O (configuration not stated) | – | -0.603
26 | Cc1cc(C)c(NC(=O)C2CCN(c3nc4ccccc4n4cccc34)CC2)c(C)c1 | 14.7 µM (active) | –
27 | COc1ccc(-c2cc(C(F)(F)F)nc(S(=O)(=O)CCCC(=O)Nc3ccccc3C(F)(F)F)n2)cc1OC | 13.1 µM (active) | –
28 | CCOC(=O)Cc1ccc(NC(=O)n2ncc3cc(Cl)ccc32)cc1 | 8.26 µM (active) | –
29 | COc1ccc(-c2nc(CCNC(=O)c3c(F)cccc3Cl)cs2)cc1 | – | -0.104
30 | CCOc1ccc(NC(=O)CSc2oc(-c3ccccc3)nc2S(=O)(=O)c2ccc(Cl)cc2)cc1 | – | -112
31 | CCN(CC)CCn1c(=N)n(CCOc2ccccc2Cl)c2ccccc21 | – | -149
32 | CCc1ccc(NC(=O)CSc2nccn2C2CCCC2)cc1 | – | -3.21
33 | Cc1cccc(CSCCNC(=O)CN(c2ccccc2)S(=O)(=O)N(C)C)c1 | – | 3.74
34 | CCCS(=O)(=O)c1ncc(Cl)c(C(=O)N2CCN(c3ccc(OC)cc3)CC2)n1 | 7.36 µM (active) | –
35 | CCN(CC)CCNC(=O)c1cc(-c2ccc(Br)s2)nc2ccccc12 | 11.7 µM (active) | –
36 | O=C(CCS(=O)(=O)c1nc(-c2cccs2)cc(C(F)(F)F)n1)Nc1cccc(O)c1 | – | -112
37 | Cc1ccc2c(c1)C(=O)C(=O)N2Cc1ccc(OC(C)C)cc1 | 0.0736 µM (active) | –
